This note sets out measurements from publication PMC5836133, “The intracellular immune receptor Rx1 regulates the DNA-binding activity of a Golden2-like transcription factor”.

In all, about 16,000 sequences were measured (“e-score”: median about -0.044, highest 2% from about 0.38 on). This excerpt belongs to a sample that is enriched for the highest values.

The target of the experiment is T1, GST-NbGlk1(82-244) (Nicotiana benthamiana).
T1 chain: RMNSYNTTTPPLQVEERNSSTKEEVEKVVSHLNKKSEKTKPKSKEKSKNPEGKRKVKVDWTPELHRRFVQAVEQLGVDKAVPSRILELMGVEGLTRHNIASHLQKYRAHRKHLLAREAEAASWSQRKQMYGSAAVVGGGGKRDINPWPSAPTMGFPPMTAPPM
The experiment in a line: protein-binding microarray; NbGlk1 is a Golden2-like transcription factor of Nicotiana benthamiana; high values mean tight binding. Particulars: protein: recombinant; tags: GST (pTH6838); dsDNA, one strand shown.
On to AGCGATCG, for which the binding signal was found to be 0.204 ± 0.00262 E-score.

Regarding ATAATCTA, the binding signal worked out at 0.334 ± 0.0306 E-score. In the case of AATCTCCC it was 0.387 ± 0.0218 E-score. For the sequence AATATTGA, the binding signal worked out at 0.222 ± 0.0953 E-score. Next, AGATACCA: 0.204 ± 0.131 E-score; AGATTCAG: 0.238 ± 0.0658 E-score; AGATACCT: 0.216 ± 0.0648 E-score.

CAGAATCC: the binding signal was 0.447 ± 0.0238 E-score. In the case of AGTATCCA it was 0.265 ± 0.00779 E-score; in that of ATCTGGTG, 0.3327 ± 0.000333 E-score. Next, CACGTATC: 0.216 ± 0.0457 E-score. With ATCCTGGA, the binding signal came to 0.296 ± 0.0334 E-score. In the case of AGAGAATC it was 0.4789 ± 0.00191 E-score; in that of ACGGGGAT, 0.214 ± 0.115 E-score. Next, ATATTGAA: 0.203 ± 0.00588 E-score; ATTTCAGA: 0.265 ± 0.0287 E-score. Next, ATCAGAAT: 0.275 ± 0.0769 E-score; ATATTCAA: 0.213 ± 0.11 E-score; ATCCTTGA: 0.218 ± 0.0175 E-score.

Turning to AATCAGGA, the binding signal was 0.394 ± 0.0134 E-score. In the case of AATCTCGG it was 0.429 ± 0.00874 E-score; in that of ATCTTTCA, 0.247 ± 0.0983 E-score; in that of ATAATCGA, 0.216 ± 0.00243 E-score.

For AGTTGGAT, the binding signal turned out to be 0.269 ± 0.0791 E-score. Next, AATATTTC: 0.34 ± 0.0237 E-score; ATCTCTTG: 0.379 ± 0.0245 E-score. In the case of ATATCTTA it was 0.408 ± 0.0113 E-score; in that of AGAAAATC, 0.4794 ± 0.0015 E-score. Next, ATCGAGAA: 0.236 ± 0.0184 E-score.

For the sequence ATTTGGTG, the binding signal was 0.213 ± 0.0582 E-score. In the case of AAGATACT it was 0.2834 ± 0.00149 E-score.

As for ATCTTATC, the binding signal was determined as 0.288 ± 0.0568 E-score.

In the case of AATCGCGG, the binding signal is 0.317 ± 0.0232 E-score. With ATGGATTC, the binding signal came out at 0.425 ± 0.0111 E-score. Next, CAGATCGG: 0.215 ± 0.0844 E-score; ATTTTTCA: 0.253 ± 0.137 E-score; ATGCAATC: 0.4516 ± 0.0024 E-score. Next, CAATTCCC: 0.217 ± 0.0511 E-score; ATTCAGGA: 0.206 ± 0.0808 E-score. Next, ACGATCGC: 0.252 ± 0.0832 E-score; CAATCTCA: 0.329 ± 0.0291 E-score; AAGATCCT: 0.339 ± 0.00784 E-score. Regarding AATCGTCT, the binding signal was determined as 0.277 ± 0.0759 E-score. For ATTTCACA, the binding signal was determined as 0.304 ± 0.0596 E-score. In the case of ACGATTAC it was 0.407 ± 0.0433 E-score; in that of AGATATCT, 0.48 ± 0.00495 E-score; in that of ATCCTCAG, 0.231 ± 0.0659 E-score. With AGGAAATA, the binding signal stood at 0.239 ± 0.0792 E-score.

As for AAAGATTT, the binding signal was determined as 0.427 ± 0.00822 E-score. Consider AAATCCTG, for which the binding signal turned out to be 0.4223 ± 0.00332 E-score.

Consider ATCCGGAG, for which the binding signal came out at 0.233 ± 0.0472 E-score. Turning to CAATCTTA, the binding signal is 0.304 ± 0.0126 E-score.

For the sequence AGCAATCG, the binding signal was determined as 0.308 ± 0.0291 E-score. In the case of ATGATCTC it was 0.237 ± 0.0252 E-score; in that of ATTTTTAC, 0.313 ± 0.0485 E-score; in that of ATCTGGTA, 0.238 ± 0.087 E-score.

For ATCTAATG, the binding signal was 0.243 ± 0.0558 E-score.

Consider ACGATCTG, for which the binding signal was 0.298 ± 0.0786 E-score. In the case of ATCTTGTA it was 0.28 ± 0.00362 E-score; in that of ATTCTCAA, 0.329 ± 0.0151 E-score; in that of ACAAGATA, 0.322 ± 0.00757 E-score. Take ATTTCGGA: the binding signal was 0.309 ± 0.0179 E-score. Next, ACCTAGAT: 0.291 ± 0.0209 E-score; AACGCAAT: 0.344 ± 0.0179 E-score; ATTTGCGA: 0.294 ± 0.051 E-score. In the case of ATCCGCGC it was 0.215 ± 0.0363 E-score; in that of CAATCCTC, 0.269 ± 0.0948 E-score. In the case of CAGAATCG it was 0.33 ± 0.0217 E-score.

Regarding ACGAAATC, the binding signal is 0.477 ± 0.0103 E-score. In the case of AATCCAGT it was 0.398 ± 0.00993 E-score; in that of ATTAAATC, 0.217 ± 0.0673 E-score; in that of AGAAGATA, 0.26 ± 0.0155 E-score. In the case of ACAATCAG it was 0.237 ± 0.0723 E-score. Next, AGATCCCC: 0.378 ± 0.0125 E-score. As to ATATTCCG, the binding signal amounted to 0.36 ± 0.00732 E-score.

Turning to AAATCGTA, the binding signal was found to be 0.373 ± 0.0227 E-score. Next, AATATCAA: 0.322 ± 0.0489 E-score; AAATCGGG: 0.354 ± 0.0193 E-score; AGGAAAAT: 0.226 ± 0.0215 E-score.

With ATCTGTTG, the binding signal amounted to 0.301 ± 0.07 E-score. In the case of ACTGCAAT it was 0.211 ± 0.0632 E-score; in that of AGATTCTC, 0.4901 ± 0.00333 E-score. In the case of AGAAATCC it was 0.464 ± 0.00886 E-score; in that of AATCAAGA, 0.308 ± 0.0329 E-score; in that of AAATAATA, 0.227 ± 0.0112 E-score. In the case of AAAATCGC it was 0.405 ± 0.00862 E-score.
